# Source: PubChem BioAssay (several laboratories)
# The sample as a whole holds a higher share of hits than the screen did.
# CD11b adhes inh: inhibitors of CD11b/CD18 adhesion to fibrinogen, primary screen, K562 cells, luminescence. Integrin beta-2 (Homo sapiens) + Integrin alpha-M (Homo sapiens), P05107+P11215. ATPlite luminescence; Mn2+ added to activate the integrin. inhibition, % at 10 µM. 0.54% of 93,000 active;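 active means primary inhibition of 50% or more at 10 µM, then 40% or more on retest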
# Target sequence (P05107 whole entry, looked up, other chains not shown): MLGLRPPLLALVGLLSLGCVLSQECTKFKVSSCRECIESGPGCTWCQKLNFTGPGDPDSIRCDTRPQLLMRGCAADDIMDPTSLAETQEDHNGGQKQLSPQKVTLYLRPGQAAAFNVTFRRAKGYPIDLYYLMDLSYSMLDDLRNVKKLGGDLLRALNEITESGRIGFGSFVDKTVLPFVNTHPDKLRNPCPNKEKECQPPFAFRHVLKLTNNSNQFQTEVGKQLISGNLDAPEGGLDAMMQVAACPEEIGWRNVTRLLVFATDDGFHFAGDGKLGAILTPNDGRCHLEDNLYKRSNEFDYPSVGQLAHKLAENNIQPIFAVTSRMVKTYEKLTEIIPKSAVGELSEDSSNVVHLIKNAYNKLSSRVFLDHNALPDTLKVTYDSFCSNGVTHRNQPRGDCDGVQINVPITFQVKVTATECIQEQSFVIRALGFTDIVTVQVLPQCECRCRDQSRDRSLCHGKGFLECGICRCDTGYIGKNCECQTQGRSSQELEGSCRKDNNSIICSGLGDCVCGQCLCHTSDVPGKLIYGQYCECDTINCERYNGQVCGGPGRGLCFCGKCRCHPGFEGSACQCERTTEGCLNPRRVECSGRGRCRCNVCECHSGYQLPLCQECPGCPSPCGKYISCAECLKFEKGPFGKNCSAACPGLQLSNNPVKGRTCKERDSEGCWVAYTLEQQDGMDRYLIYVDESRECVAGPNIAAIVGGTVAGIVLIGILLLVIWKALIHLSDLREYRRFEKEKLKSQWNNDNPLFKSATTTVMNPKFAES
# CD11b adhes enh: enhancers of CD11b/CD18 adhesion to fibrinogen, primary screen, K562 cells, luminescence; ATPlite luminescence; activation, % at 10 µM; 0.07% of 93,000 active; AID 1499, 2009;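 active means 10 µM primary screen giving 50% or more activity, confirmed by 40% or more on retest at that dose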
# PTK2B oligo ant: antagonists of Pyk2 self-association, primary screen, Q293 cells, FERM NanoBiT luminescence, HTS. Protein-tyrosine kinase 2-beta (Homo sapiens), Q14289. 0.83% of 99,000 active. z-score (the deposit names both 25 µM and 10 µM). AID 1347419, 2020. stronger effect = lower value;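 active means Z-score of -3 or lower, scaled per plate to the spread of control and sample wells; inactive means z-score above -3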;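 further: negative z-score means lost luminescence so less FERM oligomerization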
# D1 mod: D1 CRE-luciferase signal change, two-sided – cell-based, HEK293 D1, dopamine EC30, D1 allosteric modulator project, primary screen; D(1A) dopamine receptor (Homo sapiens), P21728; dopamine EC30 potentiation; actives deviate in either direction; B-score at 10 µM; 5.9% of 58,000 active; AID 641, 2007;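 active means luminescence count or its row- and column-corrected plate score outside the 99.7% band of the plate's sample wells, on either side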
# DAT uptake mod: changed hDAT dopamine uptake under cocaine IC80, either direction, primary screen, cocaine antagonist project, cell-based, LLC-PK1 hDAT, [14C]-dopamine uptake, MLSMR | LLC-PK1 hDAT cells, [14C]-dopamine uptake with cocaine IC80; actives deviate in either direction | 1.3% of 110,000 active | B-score at 10 µM | Sodium-dependent dopamine transporter (Homo sapiens), Q01959;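 active means Z score or B-score, a plate-position-corrected score, falls beyond the plate's 99.7% confidence bounds, in either direction; inactive means both scores lie inside the 99.7% bounds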;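 further: scored against the spread of the other compound wells on the same plate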
# FAK inh: FAK kinase inhibitors, primary screen, biochemical; Focal adhesion kinase 1 (Homo sapiens), Q05397; biochemical FAK kinase activity assay; inhibition, %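 (tested at 7 µM)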; 0.84% of 97,000 active; in the data active means inhibition above about 19%;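 further: 0% = DMSO and 100% = reference compound high control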
# D1 mod confirm: D1 receptor positive allosteric modulators, retest, confirmation, cell-based, HEK293 D1, CRE-luciferase, duplicate | shares compounds with D1 mod | 88% of 2,200 active | dopamine EC30 potentiation; stronger effect = higher value | luminescence at 10 µM;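 active means luminescence in either of two replicates above the same-plate mean plus 3 SD of the low-dose dopamine control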
# D1 no dopamine: D1 receptor agonism without dopamine, confirmation, mechanism study for D1 allosteric modulator project, cell-based, HEK293 D1, CRE-luciferase, secondary assay 1; luminescence, no dopamine; stronger effect = higher value; 0.8% of 1,900 active; luminescence at 10 µM; shares compounds with D1 mod; in the data active means luminescence above about 3900
# Isoprot counter: alters isoproterenol CRE-luciferase response in HEK293 cells; shares compounds with D1 mod; HEK293 D1 CRE-luciferase, isoproterenol EC30 counter-screen; calls only at 10 µM; 63% of 2,200 active; AID 647;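 active means luminescence in either replicate above plate mean of wells with a partly effective reference agonist dose plus 3 SD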;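 further: isoproterenol raises cAMP through native beta-adrenoceptor Gs so signal bypasses D1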
# * = called active by the depositor; i = inactive; / = not tested or not shown; + = active, no number.
SMILES,CD11b adhes inh,CD11b adhes enh,PTK2B oligo ant,D1 mod,DAT uptake mod,FAK inh,D1 mod confirm,D1 no dopamine,Isoprot counter
CSc1nc2ccccc2n1Cc1c(Cl)cccc1Cl,16,-1,-0.18,/,1.6,2,/,/,/
COc1ccc(N=C2NN=C(c3ccc4c(c3)OCCO4)CS2)cc1,-23,20,-1.9,/,3.1*,0,/,/,/
COc1ccc(N2C(=O)C3CCCN3C2c2ccccc2)cc1Cl (configuration not stated),0,4,0.64,2.8*,-0.52,2,5744*,1680,i
C=CCn1c(N)c(C(=O)OC(C)CC)c2nc3ccccc3nc21 (configuration not stated),-4,-4,-0.08,7.5*,2.1,3,14864*,1544,+
C=C(Br)Cn1c(CC)nc2ccccc21,-4,0,-0.18,/,0.42,4,/,/,/
O=C(NCc1ccc2c(c1)OCO2)c1cccc2c1C(=O)N(C1CCCCC1)C2,-7,2,/,6*,-0.42,0,10552*,1592,+
N=c1c(C(=O)NCc2ccco2)cc2c(=O)n3ccccc3nc2n1CC1CCCO1 (configuration not stated),/,/,-0.17,/,0.078,6,/,/,/
O=c1c2ccccc2nc(SCc2cn3ccsc3n2)n1-c1ccc(F)cc1,-15,1,-3.3*,8.2*,1.7,-1,10696*,1584,+
Cc1ccc(C(C)NC(=O)c2ccco2)cc1C (configuration not stated),-4,0,-0.54,0.63,0.23,/,/,/,/
CSc1nc(NCC(C)C)nc(N2CCOCC2)n1,-3,-1,0.01,8.8*,0.097,0,26752*,1652,+
Cc1cc2n(n1)C(c1ccsc1)Nc1ccccc1-2 (configuration not stated),-21,3,-0.06,14*,0.015,2,15520*,/,+
O=S(=O)(NCCc1ccccc1)c1cccc2nsnc12,-45,0,-0.41,/,-0.084,4,/,/,/
Cc1sc2nc(C3CC3)nc(NCCNS(C)(=O)=O)c2c1C,3,-2,0.93,6.5*,-0.62,4,10452*,1764,i
Cc1nc(N)sc1N=Nc1ccc(F)cc1,9,30,-0.18,/,-0.27,-1,/,/,/
Cc1ccccc1NC(=O)CC(O)(C(F)(F)F)C(F)(F)F,1,-2,0.45,/,-1.3,-1,/,/,/
Nc1nc(SCC(=O)OCc2ccccc2)[nH]c(=O)c1NC(=O)c1ccco1,-4,2,/,3.2*,0.68,/,6284*,1856,i
CC(=O)OC(C(=O)Nc1ccccc1C)C(OC(C)=O)C(OC(C)=O)C(OC(C)=O)C(=O)Nc1ccccc1C (configuration not stated),/,/,/,/,/,2,/,/,/
CCCCOC(=O)c1ccc(NC(=O)c2c(N)n(C)c(=O)[nH]c2=O)cc1,/,/,/,/,-0.15,/,/,/,/
O=C1c2ccccc2C(Nc2ccc3c(c2)OCO3)N1Cc1ccco1 (configuration not stated),/,/,/,7.6*,0.15,-6,12600*,1504,+
CCc1cccc(CC)c1NC(=O)COC(=O)c1ccccc1-c1nc2ccccc2s1,-7,2,/,/,/,/,/,/,/
CCCn1c(SCC(=O)NCCc2ccc(Cl)cc2Cl)n[nH]c1=O,-4,-3,0.55,0.17,3.4*,-1,/,/,/
CSCCC(NC(=O)c1ccc(Cl)cc1)C(=O)NC(C)(C)C (configuration not stated),2,2,0.33,/,0.022,-1,/,/,/
CN1CCN(c2ccc(Cl)cc2NS(=O)(=O)c2ccccc2Cl)CC1,20,0,-0.49,-1.3,0.3,0,/,/,/
CCCCN(C(=O)CN1CCOCC1)c1c(N)n(CC(C)C)c(=O)[nH]c1=O,-20,5,/,/,/,/,/,/,/
O=C(Cc1cccs1)N1CCC(c2nc3c(nnn3Cc3ccc(F)cc3)c(=O)[nH]2)CC1,10,-4,0.11,-0.11,1.8,1,/,/,/
SMILES,CD11b adhes inh,CD11b adhes enh,PTK2B oligo ant,D1 mod,DAT uptake mod,FAK inh,D1 mod confirm,D1 no dopamine,Isoprot counter
Cc1ccc(S(=O)(=O)Nc2nc3ccc(S(=O)(=O)N4CCCC4)cc3s2)cc1,-18,8,-2,-0.07,0.087,-1,/,/,/
COC(=O)c1cc(NC2c3ncccc3C(=O)N2Cc2ccccc2)cc(C(=O)OC)c1 (configuration not stated),-1,-2,-1.6,19*,-0.19,0,20824*,1580,+
Cc1nc(NC(=O)C23CC4CC(CC(C4)C2)C3)sc1Cc1ccc2c(c1)OCO2,-3,2,/,/,/,/,/,/,/
COc1cc(O)oc1C=Nc1ccc(C(F)(F)F)cc1,/,/,0.29,/,0.25,-1,/,/,/
Cc1cccc(-c2cc3nc4c(c(NCc5ccco5)n3n2)CCCC4)c1,4,-1,0.19,/,-1.5,1,/,/,/
C=CCSc1nc(N)c(C#N)c(-c2ccc(C)cc2)c1C#N,-20,6,-3.5*,3.1*,-0.65,2,4628,1776,i
CC(C)Cn1c(=O)c(C(=O)Nc2cnccn2)c(O)c2ccccc21,4,2,4.1,3.4*,-0.093,/,9760*,1672,i
CCCn1c(=O)c(C(=O)NCc2cccnc2)c(O)c2ccccc21,2,1,-0.41,8.4*,0.28,-1,15012*,1692,+
C=CCn1cc(/C=N\NC(=O)c2cc3c(ccc4ccccc43)o2)c2ccccc21,/,/,-0.37,/,1.5,2,/,/,/
CCCOc1ccc(C(=O)Nc2ccc(N3CCN(C(C)=O)CC3)cc2)cc1,/,/,-0.56,3*,0.2,5,6192,1528,i
CCOC(=O)N1CCN(Cc2nc(N)nc(Nc3ccc(Oc4ccccc4)cc3)n2)CC1,35,-5,-2,3.5*,0.27,-2,12388*,1648,+
Cn1c(=O)c(C(=O)Nc2cccnc2)c(O)c2ccccc21,/,/,/,0.056,/,6,/,/,/
